# Test results from PubChem BioAssay AID588334 (Broad Institute, 2011).
# In all, about 300,000 compounds went through this assay and about 2,300 (0.77%) were called active. What follows is part of a selection rich in actives, with near analogues and random picks from the rest. Values without a mark were called inactive.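 Rule for the calls: active = mean activation of at least 80% with every replicate also reaching 80%; inconclusive = mean reaches 80% but some replicate falls short; inactive = the rest.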
# Experiment: activators of MITF-driven TRPM1 promoter reporter, primary screen, cell-based, SK-MEL-5, luciferase, single point (AID 588334);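 note: 0% = neutral control wells and 100% = parthenolide positive control wells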
# Conditions: SK-MEL-5 TRPM1-promoter luciferase, 24 h; at 12.5 µM; hits give high values; % of positive control, neutral wells = 0
row,Compound,activation
1,O=C(COC(=O)c1ccccc1C(=O)c1ccccc1)c1ccco1,1.5%
2,Nc1cc(=O)n(Cc2ccccc2)c(=O)n1Cc1ccccc1,-2.74%
3,CC(C)Cn1cnc2c(SCc3ccc(Cl)cc3)nc(N)nc21,12.1%
4,COc1ccc(NC(=O)Nc2ccc3nsnc3c2)cc1,92.9% (active)
5,CN(C)c1cc[n+](Cc2ccccc2)cc1,-11.3%
6,O=C(NCCC1=CCCCC1)c1ccc(-n2cncn2)cc1,83.6% (active)
7,CC(=O)c1cccc(NC(=O)Nc2ccc(C)cc2)c1,104% (active)
8,CC(C)C[C@H]1CN([C@@H](CC(C)C)CN2CCC[C@@H]2CN2C(=O)C(=O)NC[C@@H]2Cc2ccccc2)C(=O)C(=O)N1CCc1ccccc1,2.67%
9,O=C(CCc1ccccc1)Nc1cccc(-c2nnc(-c3ccco3)o2)c1,10.8%
10,O=c1c2ccccc2nnn1CSc1nnnn1-c1ccccc1,87.9% (active)
11,CC(C)(C)c1ccc(/C=C/C(=O)NCCCn2ccnc2)cc1,-9.17%
12,Cc1ccc(C(=O)NCCNS(=O)(=O)c2ccccc2)cc1,0.954%
13,O=C(Nc1nc(-c2ccc(-c3ccccc3)cc2)cs1)c1cnccn1,1.68%
14,NC(=O)C1CCN(C(=O)c2cc(S(=O)(=O)N3CCN(c4ccccc4)CC3)ccc2Cl)CC1,-3.4%
15,COc1ccc(CCC(=O)Nc2ccc(Cl)c(S(=O)(=O)N3CCOCC3)c2)cc1OC,-5.06%
16,O=C(Cc1ccc(S(=O)(=O)N2CCOCC2)s1)Nc1ccc(Br)c(C(F)(F)F)c1,17.8%
17,COc1cc(C(=O)CCc2ccc3c(c2)OCO3)cc(OC)c1OC,-4.27%
18,Nc1ccc(-c2nnc(-c3ccc(-c4ccccc4)cc3)o2)cc1,89.1% (active)
19,CC(=O)N1CCc2ccc(N)cc21,-5.2%
20,COc1cc(NC(=O)COC(=O)c2cc(S(=O)(=O)N3CCOCC3)ccc2F)cc(OC)c1,1.31%
21,CCOc1ccc(C(=O)Nc2ccncc2)cc1,41.4%
22,COc1ccc2c(c1)CCc1c(C(=O)N3CCc4ccccc4C3)noc1-2,18.4%
23,CN1CCN(C(=O)c2ccc(-c3ccc(Br)cc3)o2)CC1,123% (active)

row,Compound,activation
1,COc1ccc(C(=O)NC2CCN(C(=S)Nc3ccccc3)CC2)cc1,-0.484%
2,Cc1cccnc1CC(C)NC(=O)c1cc(COc2cncc(Cl)c2)on1 (configuration not stated),51.4%
3,Cc1ccc(OCc2cc(C(=O)N(C)CCc3ccccc3)no2)cc1C,111% (active)
4,COc1ccc(-c2noc(-c3cccc(OC)c3OC)n2)cc1OC,88.3% (active)
5,CC1C(C)N(C(=O)CCl)c2ccccc2N1C(=O)CCl (configuration not stated),-89.8%
6,O=C(NCCc1ccccc1)c1ccc2c(c1)N(Cc1ccccc1)CCS2,39.9%
7,Cc1cc(C(=O)N/N=C/c2ccccc2[N+](=O)[O-])c(C)o1,84.3% (active)
8,COc1ccc(S(=O)(=O)N(C)C)cc1NC(=O)CSc1ncccn1,0.656%
9,CS(=O)(=O)N1CCN(c2cccc(Cl)n2)CC1,-7.99%
10,O=C(COC(=O)c1cccs1)NCc1cccs1,3.86%
11,O=C(CSc1nnc(-c2ccco2)n1-c1ccccc1)NCCc1ccccc1,-10.2%
12,O=C1CC(c2ccccc2)C(=O)N2C(=O)CC(c3ccccc3)C(=O)N12 (configuration not stated),1.12%
13,CN(C(=O)c1cccc(NC(=O)Cc2ccc(NC(=O)C3CCCN(C(=O)C4CCCC4)C3)cc2)c1)C1CCC1 (configuration not stated),-9.98%
14,CC(C)c1ccc(/C=C/C(=O)NCCCN2CCOCC2)cc1,4.51%
15,Cc1ccc(NC(=O)c2oc(=O)c3ccccc3c2-c2ccccc2)c(C)c1,-8.24%
16,COc1ccc(C(=O)NC2=NCCS2)c(OC)c1,33.9%
17,Cc1cc(/C=C2\SC(=O)N(C)C2=O)c(C)n1-c1cccc(C(=O)O)c1,3.12%
18,Cc1nn2cc(-c3ccc(Cl)cc3)cnc2c1Br,132% (active)
19,Cc1cc(OCc2cc(C(=O)NCc3cc(C(C)C)no3)no2)cc(C)c1Cl,84.2% (active)
20,CN1CCOC1c1ccc(C2OCCN2C)cc1 (configuration not stated),-9.68%
21,COC(=O)c1ccc(NCc2cc(O)ccc2O)cc1,3%
22,COc1cc(C(=O)OCC(=O)NC23CC4CC(CC(C4)C2)C3)cc(OC)c1OC,-3.15%
23,Cc1nc2cc(NC(=O)NCc3ccccc3)ccc2o1,14.2%

row,Compound,activation
1,Fc1ccc2cnc(-c3ccccc3)cc2c1,63.9%
2,CCCN1CCN(C(=O)Cn2ncc3ccccc32)CC1,-0.935%
3,COc1ccccc1C(=O)Nc1ccc(C)c(S(=O)(=O)N2CCCCC2)c1,-6.44%
4,O=C(NN=Cc1ccccc1)c1ccccc1,55%
5,COc1cccc(-c2noc(C3CCCN(C(=O)c4ccc(F)cc4)C3)n2)c1 (configuration not stated),-11.5%
6,CCN(CC(=O)Nc1c(F)cccc1F)C(=O)Cc1cccs1,11.6%
7,CN(CCc1ccccc1)C(=O)c1cccc(NC(=O)Cc2cccc(NC(=O)C3CCCN(C(=O)C4CCC4)C3)c2)c1 (configuration not stated),-9.62%
8,C/C(CC(=O)Nc1cccc(F)c1)=N\NC(=O)C(=O)NC1CCCCC1,-5.94%
9,O=C(CNC(=O)c1cc(S(=O)(=O)N2CCOCC2)ccc1N1CCCC1)Nc1ccc(F)c(F)c1,-3.17%
10,C=CC(=O)Nc1ccc(Nc2ccnc(Nc3ccc(N4CCN(C)CC4)cc3)n2)cc1,-13.2%
11,COC(=O)[C@@H]1CCCN1C(=O)c1cc(COc2cccc3cccnc23)on1,-6.69%
12,CC(=O)Nc1ccc(-c2csc(NC(=O)Nc3ccccc3)n2)cc1,-48.4%
13,Cc1cc(NC(=O)c2cc3ccccc3o2)no1,-6.37%
14,Cn1c(SCc2c(F)cccc2Cl)nnc1-c1cnccn1,90.4% (active)
15,O=CN1CCN(C(=O)c2ccc(Br)o2)CC1,-12.5%
16,Cc1ccc2cc(/C=N/NC(=O)[C@@H]3CCCN3)c(Cl)nc2c1,19.1%
17,COc1cccc(CNC(=O)CCCC(=O)Nc2cccc([N+](=O)[O-])c2)c1,-21%
18,O=C(COC(=O)c1ccc2c(c1)OCCO2)NCc1ccccc1Cl,4.3%
19,NC(=O)C1(Nc2ccc(-c3ccccc3)cc2)CCCC1,5.06%
20,COc1cc(/C=C2\Oc3ccc(C#Cc4ccc(O)cc4)cc3C2=O)cc(OC)c1,-73.4%
21,CCC(=O)Oc1cccc(C(=O)Nc2ccc(-c3nnc(-c4ccco4)o3)cc2)c1,85.5% (active)
22,COc1ccc(-c2cc3ncccc3cn2)cc1,72%
23,CSc1ncnc2c1ncn2CC(=O)C1CCC2C3CCC4=CC(=O)CCC4(C)C3CCC12C (configuration not stated),-44.7%

row,Compound,activation
1,CC(C)Cc1nnc(N)s1,-14.5%
2,Cn1cc(C2OC(=O)c3ccccc32)c2ccccc21 (configuration not stated),-10.6%
3,Cc1sc(NC(=O)c2ccc3ncsc3c2)c(C(N)=O)c1C,103% (active)
4,CC[C@@H](C)[C@@H]1CN([C@@H](C)CN2CCC[C@H]2CN2C(N)=NC[C@H]2C(C)C)C(=N)N1CCc1ccc(Cl)c(Cl)c1,5.32%
5,Cc1c(C(N)=O)sc2ncn(CCOc3ccccc3)c(=O)c12,17.3%
6,O=C(Nc1ccc(S(=O)(=O)N2CCOCC2)cc1)C1CCN(S(=O)(=O)c2ccc(Cl)cc2)CC1,-12.4%
7,Nc1nnc(SCn2nnc3ccccc3c2=O)s1,-7.75%
8,COc1ccc(S(=O)(=O)Nc2cccc3c2O[C@H](CN(C)S(=O)(=O)c2ccc(OC)cc2)[C@@H](C)CN([C@H](C)CO)C3=O)cc1,0.473%
9,C=CC[C@@H](Cc1ccc(F)cc1)C(=O)OC[C@H]1CCCN1C(=O)[C@H](CC=C)CC(=O)N(CCO)Cc1ccccc1,12.6%
10,CS(=O)(=O)N1CCc2cc(C(=O)Nc3ccccc3Br)ccc21,85.3% (active)
11,COc1ccccc1-c1nnc(NC(=O)c2ccc3ncsc3c2)o1,-3.99%
12,Cc1nnsc1C(=O)N/N=C/c1cccc(C(F)(F)F)c1,15.6%
13,CSc1ccccc1OCc1cc(C(=O)N2C[C@H]3CC[C@H]2C3)no1,91.7% (active)
14,COc1ccc2sc(-c3ccc(N(C)C)cc3)c(C#CCO)c2c1,51.4%
15,Cc1cc(NC(=O)C(C)SCC(=O)Nc2cccc(S(=O)(=O)N3CCCCCC3)c2)no1 (configuration not stated),-15.9%
16,Cc1ccc(NC(=O)COc2ccc(/C=N\NC(=O)c3cccnc3)cc2)cc1C,13.6%
17,Cc1noc(C)c1CCC(=O)N1CCCC(CO)(Cc2ccccc2)C1 (configuration not stated),67.5%
18,COc1ccc(NC(=O)Nc2cccc3cccnc23)cc1,40.1%
19,CC(=O)c1sc(N/N=C/c2ccc(C(C)C)cc2)nc1C,94.8% (active)
20,Cc1c(NC(=O)c2cc(-c3ccc(Br)cc3)on2)c(=O)n(-c2ccccc2)n1C,6.12%
21,CCOC(=O)c1ccccc1OC(=O)Oc1ccccc1C(=O)OCC,-22.1%
22,O=C(NCc1ccccc1)c1cccc(NC(=O)C2CCCCC2)c1,-5.07%
23,O=S(=O)(Cc1ccc(Cl)cc1Cl)c1ccc(Cl)cc1,16.2%
